23 targets from the supplement of paper PMC10849652 can be followed below.

Of roughly 8,800 targets only a part is listed; those with a hit were picked by preference. About 0.5% of all pairs of compound and target were hits. A number with no mark means an inactive call.

UniProt Q05823, sequence (Q05823 whole entry, looked up): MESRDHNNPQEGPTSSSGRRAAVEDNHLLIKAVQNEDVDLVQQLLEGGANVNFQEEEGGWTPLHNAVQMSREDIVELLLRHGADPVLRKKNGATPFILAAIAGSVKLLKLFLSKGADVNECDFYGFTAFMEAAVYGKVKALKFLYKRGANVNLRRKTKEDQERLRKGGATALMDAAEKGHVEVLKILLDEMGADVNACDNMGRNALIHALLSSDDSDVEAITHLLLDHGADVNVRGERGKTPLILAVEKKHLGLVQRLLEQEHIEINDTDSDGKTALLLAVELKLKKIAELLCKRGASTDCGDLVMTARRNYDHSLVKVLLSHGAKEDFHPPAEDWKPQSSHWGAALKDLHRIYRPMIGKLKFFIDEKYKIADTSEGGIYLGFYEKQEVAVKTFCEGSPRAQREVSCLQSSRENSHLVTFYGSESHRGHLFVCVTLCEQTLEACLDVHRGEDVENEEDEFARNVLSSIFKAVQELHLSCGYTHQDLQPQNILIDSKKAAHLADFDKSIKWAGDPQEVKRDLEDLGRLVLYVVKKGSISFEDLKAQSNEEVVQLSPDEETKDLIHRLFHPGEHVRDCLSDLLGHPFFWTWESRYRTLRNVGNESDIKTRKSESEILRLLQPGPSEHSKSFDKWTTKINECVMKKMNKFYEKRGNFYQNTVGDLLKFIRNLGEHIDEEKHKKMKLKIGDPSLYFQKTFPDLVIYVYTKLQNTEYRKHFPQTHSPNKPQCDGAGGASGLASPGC
UniProt Q8WWV3, sequence (Q8WWV3 whole entry, looked up): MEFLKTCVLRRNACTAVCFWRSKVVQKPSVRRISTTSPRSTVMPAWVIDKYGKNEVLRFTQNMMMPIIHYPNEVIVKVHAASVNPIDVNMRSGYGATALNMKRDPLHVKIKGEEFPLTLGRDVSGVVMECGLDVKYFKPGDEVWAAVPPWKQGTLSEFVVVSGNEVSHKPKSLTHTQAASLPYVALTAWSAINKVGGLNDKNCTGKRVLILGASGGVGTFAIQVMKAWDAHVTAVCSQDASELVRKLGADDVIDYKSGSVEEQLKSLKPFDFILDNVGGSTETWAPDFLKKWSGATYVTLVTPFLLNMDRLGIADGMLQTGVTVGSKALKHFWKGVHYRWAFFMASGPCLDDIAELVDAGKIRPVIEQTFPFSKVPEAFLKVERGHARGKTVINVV
UniProt Q9UPW6, sequence (Q9UPW6 whole entry, looked up): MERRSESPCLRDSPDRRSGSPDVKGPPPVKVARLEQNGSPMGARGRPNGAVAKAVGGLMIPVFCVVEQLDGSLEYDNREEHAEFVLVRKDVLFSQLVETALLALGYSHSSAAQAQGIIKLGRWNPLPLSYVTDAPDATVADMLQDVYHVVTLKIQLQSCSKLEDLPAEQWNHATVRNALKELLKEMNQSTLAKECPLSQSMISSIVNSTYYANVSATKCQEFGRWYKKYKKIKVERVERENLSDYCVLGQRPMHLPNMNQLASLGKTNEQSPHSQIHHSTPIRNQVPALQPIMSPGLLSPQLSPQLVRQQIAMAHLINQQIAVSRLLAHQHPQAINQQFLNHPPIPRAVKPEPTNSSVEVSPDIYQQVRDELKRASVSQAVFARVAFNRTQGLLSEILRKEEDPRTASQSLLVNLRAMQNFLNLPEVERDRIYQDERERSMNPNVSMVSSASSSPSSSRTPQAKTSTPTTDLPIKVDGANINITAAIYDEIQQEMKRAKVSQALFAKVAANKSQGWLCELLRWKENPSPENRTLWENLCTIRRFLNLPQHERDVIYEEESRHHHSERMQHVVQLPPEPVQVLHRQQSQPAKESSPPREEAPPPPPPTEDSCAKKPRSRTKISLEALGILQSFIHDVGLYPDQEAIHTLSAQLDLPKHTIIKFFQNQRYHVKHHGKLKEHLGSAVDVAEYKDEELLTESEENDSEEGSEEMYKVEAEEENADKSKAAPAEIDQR
UniProt Q7L523, sequence (Q7L523 whole entry, looked up): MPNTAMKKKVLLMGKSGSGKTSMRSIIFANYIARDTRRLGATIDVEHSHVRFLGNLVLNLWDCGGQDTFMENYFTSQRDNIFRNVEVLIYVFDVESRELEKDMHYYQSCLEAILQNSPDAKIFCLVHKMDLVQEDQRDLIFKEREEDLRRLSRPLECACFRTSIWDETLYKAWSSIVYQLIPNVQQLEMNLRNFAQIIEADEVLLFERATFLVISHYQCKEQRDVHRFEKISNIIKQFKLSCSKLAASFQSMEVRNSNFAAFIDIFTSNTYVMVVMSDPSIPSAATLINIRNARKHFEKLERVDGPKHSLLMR
UniProt P31040, sequence (P31040 whole entry, looked up): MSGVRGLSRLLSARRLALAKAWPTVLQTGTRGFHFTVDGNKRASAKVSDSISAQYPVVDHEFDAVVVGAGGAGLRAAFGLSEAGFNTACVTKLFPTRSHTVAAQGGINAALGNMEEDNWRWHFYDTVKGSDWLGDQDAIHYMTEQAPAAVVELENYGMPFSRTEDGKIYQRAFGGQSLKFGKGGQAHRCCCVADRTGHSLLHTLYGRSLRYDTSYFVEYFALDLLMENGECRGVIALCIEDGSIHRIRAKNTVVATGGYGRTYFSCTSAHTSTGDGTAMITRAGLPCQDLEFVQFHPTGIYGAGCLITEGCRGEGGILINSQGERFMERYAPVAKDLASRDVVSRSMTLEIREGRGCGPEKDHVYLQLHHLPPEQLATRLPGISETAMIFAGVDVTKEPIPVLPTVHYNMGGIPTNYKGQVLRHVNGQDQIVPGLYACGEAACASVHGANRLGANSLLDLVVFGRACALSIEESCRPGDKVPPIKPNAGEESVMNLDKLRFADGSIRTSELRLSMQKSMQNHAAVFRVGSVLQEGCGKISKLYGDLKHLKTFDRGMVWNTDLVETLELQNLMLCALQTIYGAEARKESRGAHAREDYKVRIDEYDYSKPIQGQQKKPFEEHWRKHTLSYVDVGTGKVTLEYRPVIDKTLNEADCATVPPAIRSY
UniProt Q6UVJ0, sequence (Q6UVJ0 whole entry, looked up): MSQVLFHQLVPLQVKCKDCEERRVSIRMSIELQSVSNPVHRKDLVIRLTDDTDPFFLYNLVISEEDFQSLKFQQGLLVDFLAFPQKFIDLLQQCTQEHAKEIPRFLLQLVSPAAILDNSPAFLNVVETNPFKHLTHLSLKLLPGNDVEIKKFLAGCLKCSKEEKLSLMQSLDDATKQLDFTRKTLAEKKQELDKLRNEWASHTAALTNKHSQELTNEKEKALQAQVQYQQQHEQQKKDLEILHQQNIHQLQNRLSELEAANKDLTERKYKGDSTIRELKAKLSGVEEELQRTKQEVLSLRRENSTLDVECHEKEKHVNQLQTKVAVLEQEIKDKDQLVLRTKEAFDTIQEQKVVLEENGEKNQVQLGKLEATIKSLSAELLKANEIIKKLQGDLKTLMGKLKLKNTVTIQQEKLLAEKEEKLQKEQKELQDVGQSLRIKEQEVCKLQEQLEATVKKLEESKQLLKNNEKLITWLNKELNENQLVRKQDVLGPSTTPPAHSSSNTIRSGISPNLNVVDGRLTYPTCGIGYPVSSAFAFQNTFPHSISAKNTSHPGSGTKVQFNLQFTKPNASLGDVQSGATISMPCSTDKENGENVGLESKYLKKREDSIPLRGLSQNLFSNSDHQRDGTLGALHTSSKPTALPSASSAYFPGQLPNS
UniProt O14730, sequence (O14730 whole entry, looked up): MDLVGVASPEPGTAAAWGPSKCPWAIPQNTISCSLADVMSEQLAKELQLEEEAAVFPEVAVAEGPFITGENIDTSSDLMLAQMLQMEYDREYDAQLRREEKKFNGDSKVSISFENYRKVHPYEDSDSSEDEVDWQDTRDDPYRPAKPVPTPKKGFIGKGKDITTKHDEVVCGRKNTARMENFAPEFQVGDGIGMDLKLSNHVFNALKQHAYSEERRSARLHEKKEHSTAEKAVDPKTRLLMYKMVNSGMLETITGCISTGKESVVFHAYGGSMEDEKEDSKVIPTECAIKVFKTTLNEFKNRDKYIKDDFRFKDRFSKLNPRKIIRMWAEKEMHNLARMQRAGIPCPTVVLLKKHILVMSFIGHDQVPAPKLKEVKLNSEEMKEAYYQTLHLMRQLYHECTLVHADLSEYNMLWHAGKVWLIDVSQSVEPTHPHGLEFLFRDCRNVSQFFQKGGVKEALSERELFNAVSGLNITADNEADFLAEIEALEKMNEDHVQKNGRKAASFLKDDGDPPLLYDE
UniProt Q9HBH5, sequence (Q9HBH5 whole entry, looked up): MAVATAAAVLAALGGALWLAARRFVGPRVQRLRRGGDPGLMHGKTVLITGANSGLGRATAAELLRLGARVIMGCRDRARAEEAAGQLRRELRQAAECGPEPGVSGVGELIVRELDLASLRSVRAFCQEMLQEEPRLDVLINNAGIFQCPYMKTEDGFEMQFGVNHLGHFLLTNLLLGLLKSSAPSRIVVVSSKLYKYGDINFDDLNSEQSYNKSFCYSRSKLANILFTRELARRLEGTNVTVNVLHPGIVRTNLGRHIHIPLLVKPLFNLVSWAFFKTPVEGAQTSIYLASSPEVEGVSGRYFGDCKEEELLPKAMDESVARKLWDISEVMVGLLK
UniProt Q5HYI8, sequence (Q5HYI8 whole entry, looked up): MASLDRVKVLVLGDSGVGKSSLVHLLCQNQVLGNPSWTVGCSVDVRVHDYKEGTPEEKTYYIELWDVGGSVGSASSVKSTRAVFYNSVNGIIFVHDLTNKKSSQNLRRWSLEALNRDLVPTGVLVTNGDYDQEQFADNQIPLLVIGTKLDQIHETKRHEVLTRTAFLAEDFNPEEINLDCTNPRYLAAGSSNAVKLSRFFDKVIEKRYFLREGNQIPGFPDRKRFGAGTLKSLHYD
UniProt Q5TBB1, sequence (Q5TBB1 whole entry, looked up): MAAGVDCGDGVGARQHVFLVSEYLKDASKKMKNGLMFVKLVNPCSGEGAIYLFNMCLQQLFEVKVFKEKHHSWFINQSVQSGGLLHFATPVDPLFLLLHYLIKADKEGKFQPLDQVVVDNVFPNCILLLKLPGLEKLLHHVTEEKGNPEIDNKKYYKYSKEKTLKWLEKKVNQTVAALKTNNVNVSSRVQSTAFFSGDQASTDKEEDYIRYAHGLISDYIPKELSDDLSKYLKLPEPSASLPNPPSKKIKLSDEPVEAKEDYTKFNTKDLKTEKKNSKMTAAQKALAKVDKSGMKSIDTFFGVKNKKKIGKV

Compound in this assay: Cn1cc(-c2ccc3c(c2)CCN3C(=O)Cc2cccc(C(F)(F)F)c2)c2c(N)ncnc21
As to the kind of experiment: log2 fold change, soluble protein after heating vs DMSO (PISA); higher = thermal stabilisation; K562 lysate, 10 uM; active = over 0.2 and 3.5 SD of the protein, either way, in both replicates (recomputed). Put shortly: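 Pellets of K562 cells were dounce-homogenised in PBS pH 7.4 with 1 mM MgCl2, and the crude extract was held at 1 mg/mL protein for a 30 min treatment with 10 μM compound. Aliquots were heated for 3 min over 48°C-58°C and pooled before NP-40 was added to 0.5% at 4°C. The supernatant from 21,000xg for 90 min was quantified by TMTpro 16plex LC-MS/MS with channel sums equalised. Values are reported from duplicates as log-two fold change in thermal stability relative to solvent controls.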
Regarding RTN4IP1 (UniProt Q8WWV3), the log2 fold change was 0.028.
As for SATB2 (UniProt Q9UPW6), the figure is 0.013; as for RRAGA (UniProt Q7L523), 0.024; as for RFC2 (UniProt P35250), 0.062.
On to SASS6 (UniProt Q6UVJ0), for which the log2 fold change is 0.008.
The same measure for SEC16A isoform 5 (UniProt O15027): -0.002; for SEH1L isoform 1 (UniProt Q96EE3): 0.007; for RECQL5 (UniProt O94762): -0.04.
Consider SAR1A (UniProt Q9NR31), for which the log2 fold change is 0.01.
The same measure for RAP1GAP isoform 4 (UniProt P47736): 0.028; for RNASEL (UniProt Q05823): 0.02.
Consider RIOK3 (UniProt O14730), for which the log2 fold change is 0.002.
The same measure for RRM1 (UniProt P23921): 0.016; for RBBP8 isoform 2 (UniProt Q99708): 0.031; for REEP5 (UniProt Q00765): -0.012.
Consider RAB21 (UniProt Q9UL25), for which the log2 fold change was -0.022.
As for RDH14 (UniProt Q9HBH5), the figure is 0.009; as for SDHA (UniProt P31040), -0.033; as for RABL3 (UniProt Q5HYI8), 0.01.
As for RBMX (UniProt P38159), the figure is -0.007; as for RNASEH2B (UniProt Q5TBB1), -0.011.
For RAC2 (UniProt P15153), the log2 fold change is -0.093.
As for RPS6KA3 (UniProt P51812), the figure is 0.031.
